Laboratory results as given in PubChem BioAssay (NCI).
This is part of a sample that, as a whole, favours compounds with a hit. Of some 83,000 tested, about 20% had one in any assay.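 Results are percent growth after 48 hours of single-concentration exposure. 100 means growth as in untreated cells, lower positive values show inhibition; negative values down to -100 show cell death.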 Calls of active or inactive are those of the source. How the source made its calls: active means growth percent below 10; inactive means the rest.

Tests used:
Experiment in all cases: NCI-60 one-dose screen, 48 h (100 = growth as untreated, 0 = no growth, -100 = all killed)
Conditions in all cases: 10 µM unless noted
[1] = tested on: NCI-H23 lung
[2] = tested on: NCI-H226 lung
[3] = tested on: NCI-H322M lung
[4] = tested on: HOP-62 NSCLC
[5] = tested on: NCI-H460 lung
[6] = tested on: HOP-92 NSCLC
[7] = tested on: NCI-H522 lung
[8] = tested on: A549/ATCC NSCLC
[9] = tested on: 786-0 renal
[10] = tested on: COLO 205 colon
[11] = tested on: DU-145 prostate
[12] = tested on: K-562 leukemia
[13] = tested on: MALME-3M melanoma
[14] = tested on: MDA-MB-231 breast
[15] = tested on: RXF 393 renal
[16] = tested on: SF-268 CNS
[17] = tested on: SF-295 CNS
[18] = tested on: SF-539 CNS
[19] = tested on: M14 melanoma

Measured: growth

COC(=O)c1ccc(C)cc1
inactive: [1] 97.5% | [2] 106% | [3] 113% | [4] 107% | [5] 106% | [6] 100% | [7] 97.5% | [8] 103% | [9] 103% | [10] 106% | [11] 103% | [12] 102% | [13] 108% | [14] 107% | [15] 106% | [16] 97.9% | [17] 102% | [18] 103% | [19] 116%

Cc1cnc(NC(=O)C(Cc2ccccc2)NC(=O)c2ccccc2)s1 (stereo not drawn)
inactive: [1] 86% | [2] 70.2% | [3] 105% | [4] 84.1% | [5] 74.3% | [6] 19.1% | [7] 63.9% | [8] 90.7% | [9] 96.9% | [10] 91.9% | [11] 85.5% | [12] 29.7% | [13] 54% | [14] 77.9% | [15] 50.2% | [16] 96.9% | [17] 65.9% | [18] 87% | [19] 52%

Cc1ccc2c(c1)C(C)Cc1c(ncnc1-n1cnc3ccccc31)N2C (stereo not drawn)
active: [5] 4.64% | [7] -15.3% | [10] -11.5% | [11] 8.43% | [12] 6.64% | [17] -11.4% | [18] -33.1%
inactive: [1] 28.9% | [2] 72.4% | [3] 43% | [4] 38.1% | [6] 62.6% | [8] 31% | [9] 30.9% | [13] 65.6% | [14] 25.1% | [15] 21.5% | [16] 34.1% | [19] 18.1%

COc1cccc2nc(Nc3ccc(NC(=O)c4ccc5ncccc5c4)cc3)ccc12
active: [17] 6.41%
inactive: [1] 92.8% | [2] 97.5% | [3] 81.4% | [4] 91.9% | [5] 84.8% | [6] 111% | [7] 99.9% | [8] 78.1% | [9] 42.7% | [10] 103% | [11] 89.6% | [12] 60.1% | [13] 70.2% | [14] 68.3% | [15] 30% | [16] 82.8% | [18] 48.1% | [19] 92.6%

O=c1cc(C2NCCc3c2[nH]c2ccccc32)c2c(ccc3ccccc32)o1 (stereo not drawn)
inactive: [1] 79.6% | [2] 77% | [3] 62.7% | [4] 82.4% | [5] 48.1% | [6] 41% | [7] 62.4% | [8] 67.9% | [9] 59.1% | [10] 65.3% | [11] 59.6% | [12] 52.9% | [13] 60.1% | [14] 80.7% | [15] 44.2% | [16] 85.9% | [17] 81.8% | [18] 79.4% | [19] 65.2%

Cc1ccc2c(c1)ncn2-c1ncnc2c1CC(C)c1ccccc1N2C (stereo not drawn)
inactive: [1] 24% | [2] 54.2% | [3] 61.3% | [4] 33.9% | [6] 24% | [8] 23.5% | [9] 24.9% | [11] 11.8% | [13] 49.3% | [14] 26.9% | [15] 72% | [16] 19.9% | [17] 13.3% | [19] 19.7%
active: [5] 3.26% | [7] -22.8% | [10] -33.4% | [12] 7.17% | [18] 4.79%

CC1CCc2c(sc(NC(=O)CSc3nnc4ccccn34)c2C(N)=O)C1 (stereo not drawn)
active: [15] 1.36%
inactive: [1] 109% | [2] 103% | [3] 121% | [4] 110% | [5] 106% | [6] 97.8% | [7] 108% | [8] 118% | [9] 115% | [10] 126% | [11] 144% | [12] 117% | [13] 181% | [14] 102% | [16] 109% | [17] 93.6% | [18] 137% | [19] 117%

CCN(CC)CCSc1c2ccc(Cl)cc2nc2ccc(OC)cc12
inactive: [1] 87.1% | [2] 100% | [3] 105% | [4] 75.9% | [5] 102% | [6] 82.3% | [8] 74% | [9] 67.6% | [10] 26.8% | [13] 101% | [14] 51.9% | [15] 116% | [16] 96.7% | [17] 105% | [18] 99.6% | [19] 79%
active: [7] -24.9% | [11] -38% | [12] 9.42%

O=C(CSc1nc(-c2ccc(Cl)cc2)cn1-c1ccc(Cl)cc1)c1ccc(Br)cc1
inactive: [1] 77.1% | [2] 68.4% | [3] 94.2% | [4] 48.3% | [5] 50.8% | [6] 43.9% | [7] 58.8% | [8] 59.2% | [9] 34.7% | [10] 81.7% | [11] 90.9% | [12] 86.4% | [13] 94% | [14] 60.1% | [15] 67.9% | [16] 78.1% | [17] 52.1% | [18] 84.7% | [19] 89.1%

CCC(c1cccc(Br)c1)C(C(=O)O)c1ccc(OC)cc1 (stereo not drawn)
inactive: [1] 102% | [2] 108% | [3] 111% | [4] 96.1% | [5] 107% | [6] 93.6% | [7] 91.5% | [8] 102% | [9] 104% | [10] 120% | [11] 116% | [12] 77.6% | [13] 101% | [14] 111% | [15] 118% | [16] 105% | [17] 108% | [18] 104% | [19] 86.5%

c1ccc2c(c1)Oc1ccccc1C2C1c2ccccc2Oc2ccccc21
inactive: [1] 90.6% | [2] 103% | [3] 94.1% | [4] 89.6% | [5] 95.9% | [6] 94.8% | [7] 87.6% | [8] 88.3% | [9] 94.1% | [10] 99.5% | [11] 93.6% | [12] 93.6% | [13] 108% | [14] 93.1% | [15] 94.2% | [16] 97.2% | [17] 96.1% | [18] 96.5% | [19] 99.1%

CC/C=C\C[C@H](O)C/C=C1/C(=O)C(Cl)=C[C@@H]1C/C=C\CCCC(=O)OC
inactive: [3] 31.8%
active: [1] -43.8% | [2] -10.9% | [4] -27.1% | [5] -31.6% | [6] -31.3% | [7] -67.1% | [8] 4.38% | [9] -40.8% | [10] -61.6% | [11] -67.1% | [12] 2.41% | [13] -9.56% | [14] -55.2% | [15] -62.8% | [16] -35% | [17] -19.6% | [18] -4.69% | [19] -32.4%

Cc1ccnc2nc(C(=O)OCC(=O)Nc3ccc(-c4ccccc4)cc3)nn12
inactive: [1] 99.5% | [2] 110% | [3] 112% | [4] 94.5% | [5] 119% | [6] 69.7% | [7] 107% | [8] 99.3% | [9] 99.8% | [10] 104% | [11] 109% | [12] 61.8% | [13] 115% | [14] 104% | [15] 49.7% | [16] 113% | [17] 92.7% | [18] 95.6% | [19] 99.9%

CCSc1nnc(Nc2ccc(C(C)C)cc2)s1
inactive: [1] 79.3% | [2] 75% | [3] 97.6% | [4] 91.5% | [5] 97.5% | [6] 92.7% | [7] 87.2% | [8] 86.5% | [9] 86% | [10] 86.9% | [11] 105% | [12] 51.8% | [13] 90.7% | [14] 92.5% | [15] 28% | [16] 112% | [17] 91.1% | [18] 90.4% | [19] 95.7%

Cn1c(=O)c2c(nc3n2CCN(CCc2ccc(OCCN4CCOCC4)cc2)C3)n(C)c1=O
inactive: [1] 101% | [2] 100% | [3] 100% | [4] 106% | [5] 107% | [6] 96.6% | [7] 94.2% | [8] 99.4% | [9] 99.6% | [10] 115% | [11] 109% | [12] 109% | [13] 106% | [14] 104% | [15] 111% | [16] 105% | [17] 106% | [18] 109% | [19] 105%

COc1ccc(Cl)cc1NC(N)=S
inactive: [1] 94.6% | [2] 107% | [3] 108% | [4] 110% | [5] 109% | [6] 92.2% | [7] 80.7% | [8] 103% | [9] 102% | [10] 127% | [11] 108% | [12] 104% | [13] 104% | [14] 104% | [15] 112% | [16] 99.5% | [17] 106% | [18] 99.8% | [19] 105%

O=S(=O)(NCCNc1cc(-c2cn(-c3ccccc3)nc2-c2ccccc2)ccn1)c1cccc2ccccc12
active: [6] 2.24% | [10] 8.28%
inactive: [1] 49.8% | [2] 48% | [3] 68.7% | [4] 68.2% | [5] 44.4% | [7] 78.9% | [8] 42.3% | [9] 49.7% | [11] 68.9% | [12] 20.7% | [13] 60.7% | [14] 40% | [15] 55.3% | [16] 55% | [17] 35.9% | [18] 56.9% | [19] 42.9%
